The assay concerns HL-60(TB) leukemia. Put plainly: NCI-60 one-dose screen, 48 h (100 = growth as untreated, 0 = no growth, -100 = all killed). Particulars: 10 µM unless noted.

Each structure is given as a SMILES string. Several values for one entry are separate records, joined by “and”; a condition that tells them apart may be missing. Identical values can stand only once. This is part of a sample that, as a whole, favours compounds with a hit. Of some 83,000 tested, about 20% had one in any assay.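 Cells were grown in 96-well plates and exposed to the test compound at a single concentration for 48 hours; results are reported as percent growth, with values below 10 considered active.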 Activity calls are given as the source filed them.

On to `C[C@@H](O)[C@H]1C(=O)N2C(C(=O)O)=C(SCCN=CN)C[C@H]12`, for which the growth is 19.1% (inactive).
`N#Cc1cccc(F)c1`: the growth was 76.2% (inactive).
With `O=C(O)C1(C(=O)O)CCC1.[NH2-].[NH2-].[Pt+2]` the figure was 103% (inactive) and 58.7% (inactive); with `CN(C)c1ccc(/C=C/C=N/NC(=O)c2cc(O)c(O)c(O)c2)cc1`, 84.2% (inactive).
With `O=C(CI)NC1Oc2ccccc2-c2oc(=O)c(-c3ccccc3)cc21` (configuration not stated) the figure was -39.3% (active).
Consider `C#C[C@@]1(O)[C@@H](CO)O[C@@H](n2cc(F)c3c(N)ncnc32)[C@@H]1O`, for which the growth is -22.8% (active).
With `CCOc1cc2ncc(C#N)c(Nc3ccc(F)c(Cl)c3)c2cc1NC(=O)CC1CCSS1` (configuration not stated) the figure was -33.9% (active); with `CCCCCCN1C(=O)C2=C(c3ccc(Cl)cc3)Nc3c(c(C)nn3-c3ccccc3)C2c2ccccc21` (configuration not stated), 102% (inactive); with `CCOc1ccc(Nc2c3ccccc3nc3ccccc23)cc1`, 90.2% (inactive) and 8.63% (active) and 8.99% (active).
For `O=C1c2cccc3cccc(c23)C(=O)N1N1C(=O)c2cccc3c(N4CCOCC4)ccc(c23)C1=O`, the growth is 125% (inactive).
With `N#C/C(=C\c1ccc(-c2ccc(Br)cc2)o1)c1nc(-c2ccco2)cs1` the figure was 89.3% (inactive); with `CN1C=CN(Cc2ccc(-c3ccccn3)nc2)[CH-]1.CN1C=CN(Cc2ccc(-c3ccccn3)nc2)[CH-]1.[Au+3]`, -9.42% (active).
With `Cc1ccc(Cc2cnc(NC(=O)c3cc(Br)cs3)s2)cc1` the figure was 8.08% (active); with `COc1cc(OC)cc(C2=C3CC[C@@H]4[C@H](CC[C@]5(C)C(=O)CC[C@@H]45)C3=CC3C(O)c4cccnc4N4C(=O)COC234)c1` (some centres not stated), 98% (inactive).
With `O=C1C(Cl)=C(NCc2ccco2)C(=O)c2ccccc21` the figure was 85% (inactive).
On to `Clc1ccc(Sc2cnc(-c3ccccc3)o2)cc1`, for which the growth was 99.5% (inactive).
Take `COC(=O)C(CSC(c1ccccc1)(c1ccccc1)c1ccccc1)NC(=O)C(CC(N)=O)NC(=O)OCc1ccccc1` (configuration not stated): the growth was -7.75% (active).
Take `COc1ccc(CCNC(=S)NN)cc1OC`: the growth is 92.1% (inactive).
With `Cc1nn(-c2nc3ccccc3[nH]2)c2c1C(c1ccc(OCC(N)=O)cc1)CC(=O)N2` (configuration not stated) the figure was 113% (inactive); with `CCOC(=O)C#Cc1c(C(=O)OCC)nnn1[C@@H]1O[C@H](CO)[C@H]2OC3(CCCCC3)O[C@H]21`, 52.8% (inactive); with `N=C(N)c1ccc(-c2ccc(-c3ccco3)o2)cc1`, 16.6% (inactive).
With `O=C1C=Cc2ccccc2/C1=C/c1nc(-c2ccccc2)oc1O` the figure was 101% (inactive); with `CC1CCN(S(=O)(=O)c2ccc(S(=O)(=O)N3CCCC(c4nc5c(nnn5Cc5cccc(Cl)c5)c(=O)[nH]4)C3)cc2)CC1` (configuration not stated), 16.1% (inactive).
Regarding `O=C1Nc2ccccc2/C1=C\c1c(-c2ccc(F)cc2)nc2ccccn12`, the growth is 70.3% (inactive).
As for `OC(Cc1cccnc1)c1ccccc1` (configuration not stated), the growth was 64.3% (inactive).
With `O=C1C2=C(CCN(Cc3ccccc3)C2)N2CCN=C2N1Cc1ccc(F)cc1F` the figure was 27.8% (inactive); with `N=C(N)N1CCc2ccccc2C1`, 93.6% (inactive) and 109% (inactive).
With `O=C(Cn1ccc(=O)[nH]c1=O)c1ccc([N+](=O)[O-])o1` the figure was 87.1% (inactive); with `CCC(=C(c1ccc(OCCN2CCCCC2)cc1)c1ccc(OCCN2CCCCC2)cc1)c1ccc(Cl)cc1`, -62.4% (active); with `CC1(C)CN(Cc2ccccc2)CCN1Cc1ccccc1`, 100% (inactive).
With `Cc1oc2c(C(=O)N/N=C\c3ccc(O)cc3O)c[nH]c2c1C` the figure was -9.06% (active); with `COc1cc(CNC(=O)CCCC/C=C/C(C)C)ccc1OCc1nnc(Nc2ccc([N+](=O)[O-])cc2)o1`, 101% (inactive).
For `Cc1nn(Cc2ccccc2)cc1C(=O)Nc1sc2c(c1C(N)=O)CCC(=O)C2`, the growth is -4.39% (active).
As for `CC[C@H](CC[C@@H](C)[C@H]1CC[C@H]2[C@@H]3CC=C4C[C@@H](O)CC[C@]4(C)[C@H]3CC[C@]12C)C(C)C`, the growth is 125% (inactive) and 100% (inactive).
With `Cc1cc(-c2cc(C)c(N)cc2C)c(C)cc1N` the figure was 90.2% (inactive); with `CC1(C)Cc2c(sc3ncn4nc(-c5ccc(O)cc5)nc4c23)CO1`, 62.1% (inactive).
With `CC(C)(C)c1cc(NC(=O)Nc2ccc(-c3cn4c(n3)sc3cc(OCCN5CCOCC5)ccc34)cc2)no1` the figure was 18.7% (inactive) and 41% (inactive).

The values are drawn from PubChem BioAssay (NCI).
